In PubChem BioAssay AID1259318 (Sanford-Burnham Center for Chemical Genomics, 2017):
Screen size: about 370,000 compounds; about 3,000 (0.81%) were called active.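 How the source made its calls: active means activity above about 14% (limit read from the data; passing the limit was not always enough); inactive means the rest.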 The list comes from a sample in which actives are over-represented; it also holds similar structures and randomly drawn compounds. Where a SMILES comes first, the peptide text is derived from it. Side-chain parts run from the residue outwards. [ ]: non-standard residue; d: D form. The star is where a group is joined. X1 = CCC(C)C(N)C1=NC(C(=O)*)CS1; Orn = NCCC[CH](N)C(=O)O

These molecules were tested against Nuclear receptor subfamily 1 group D member 1 (Homo sapiens) (UniProt P20393) (assay: modulators of Rev-erb alpha DNA binding, primary screen, biochemical, FITC-DNA, fluorescence polarization, uHTS (AID 1259318;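 further: 0% = DMSO wells with 35 nM protein and 100% = DMSO wells with 750 nM protein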)). Settings: Rev-erbα–FITC-DNA binding, 90 min, at 10 µM, active compounds read high.
Sequence of Nuclear receptor subfamily 1 group D member 1 (Homo sapiens) (P20393 whole entry, looked up): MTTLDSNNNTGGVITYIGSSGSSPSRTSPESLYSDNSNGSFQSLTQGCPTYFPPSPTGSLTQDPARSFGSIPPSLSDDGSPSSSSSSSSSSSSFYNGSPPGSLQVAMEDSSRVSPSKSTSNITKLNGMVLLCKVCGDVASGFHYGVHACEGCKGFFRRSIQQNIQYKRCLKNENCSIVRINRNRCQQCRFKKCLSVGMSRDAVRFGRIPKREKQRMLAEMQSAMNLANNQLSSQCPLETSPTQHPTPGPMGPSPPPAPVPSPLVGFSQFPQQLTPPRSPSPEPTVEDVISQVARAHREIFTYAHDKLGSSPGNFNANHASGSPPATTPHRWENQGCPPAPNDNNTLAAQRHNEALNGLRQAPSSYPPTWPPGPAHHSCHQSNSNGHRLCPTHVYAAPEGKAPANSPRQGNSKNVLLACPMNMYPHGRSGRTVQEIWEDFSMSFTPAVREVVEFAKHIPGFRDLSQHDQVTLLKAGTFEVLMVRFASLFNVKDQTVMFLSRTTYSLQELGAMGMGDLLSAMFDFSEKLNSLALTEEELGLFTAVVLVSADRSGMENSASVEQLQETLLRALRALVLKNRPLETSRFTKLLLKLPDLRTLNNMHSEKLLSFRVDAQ
With CCc1ccc(Nc2ncc3c(n2)CC(c2ccco2)CC3=O)cc1 (stereo unspecified) the activity was 2.68% (inactive).
In the case of COc1ccc(-c2nnc3n2CCCCC3)cc1, the activity is reported as -6.25% (inactive).
With Cc1nc2c(c(C)nn2-c2ccccc2)c(C)c1C the activity was 9.78% (inactive).
With CC(NC(=O)C(C)(C)C)C(c1cccs1)N1CCN(Cc2ccccc2)CC1 (stereo unspecified) the activity was -5.62% (inactive).
In the case of Cc1nc2cc(NC(=O)CSc3nc4c(C)cccc4cc3C#N)ccc2s1, the activity is reported as 95.7% (active).
In the case of CCOC(=O)CNc1nc2ccccc2n2c(C)nnc12, the activity is reported as 2.94% (inactive).
For CCCn1c(SCC(=O)c2ccc3c(c2)OCCO3)nnc1C(C)C, the activity was -3.34% (inactive).
In the case of CN(C)CCc1c[nH]c2ccc(Cn3cncn3)cc12, the activity is reported as -0.58% (inactive).
For CC(=O)c1c(C)[nH]c(C(=O)OCC(=O)NCCC(C)C)c1C, the activity was 4.11% (inactive).
COc1ccc(-n2nc(C(=O)NCC(=O)Nc3cccc(C)n3)c3ccccc3c2=O)cc1 was tested, and the activity was 29.5% (active).
With COc1ccc(C(=O)Nc2cccc(NC(=O)c3ccc(OC)cc3OC)n2)c(OC)c1 the activity was 22.5% (active).
In the case of CCCCCCNC(=O)CSc1nccn1Cc1ccccc1, the activity is reported as 1.93% (inactive).
With COC(=O)c1cccc(Cn2ccc3ccc(-c4ccc5ccn(C(=O)c6ccccc6C)c5c4)cc32)c1 the activity was 40% (active).
For c1ccc2c(c1)nnn2-c1ccncc1, the activity was 1.17% (inactive).
For Cc1cc(NC(=O)CSc2nc(C(C)C)nc3sc4c(c23)CCC(C)C4)no1 (stereo unspecified), the activity was 58.2% (active).
For COCCSc1nnc(NC(=O)c2cc(OC)c(OC)cc2[N+](=O)[O-])s1, the activity was 7.5% (inactive).
In the case of Cn1cnc([N+](=O)[O-])c1Sc1n[nH]c(N)n1, the activity is reported as -0.66% (inactive).
With CCCCC(=O)N[C@@H]1CC[C@@]23CCCN2C(=O)CCC[C@H]3[C@H]1C the activity was 1.41% (inactive).
With c1ccc(CSc2ncnc3c2sc2nc(N4CCOCC4)c4c(c23)CCCC4)cc1 the activity was 158% (active).
For CCOC(=O)c1nnn2c1nc(N1CCN(c3ccccc3)CC1)c1ccccc12, the activity was -1.6% (inactive).
CC1(C)OC[C@@H](COC(=O)CCc2ccc(OC[C@@H](O)CNCCNC(=O)N3CCOCC3)cc2)O1 was tested, and the activity was 0.02% (inactive).
For CN(CC1CCCN(CCc2cccc(C(F)(F)F)c2)C1)C(=O)c1ccc2nc[nH]c2c1 (stereo unspecified), the activity was 4.2% (inactive).
With CN(C(N)=NC(=O)/C=C/c1ccccc1)C(C#Cc1ccccc1)Cc1ccccc1 (stereo unspecified) the activity was -4.88% (inactive).
With O=C(NCc1ccco1)C1CCCN(S(=O)(=O)c2ccc(Cl)s2)C1 (stereo unspecified) the activity was -2.05% (inactive).
For COc1cc(Cl)c(C)cc1NC(=O)COC(=O)c1cc(SC)ccc1Cl, the activity was 35.7% (active).
Fc1ccc(-c2ccc(-c3nn4c(-c5ccco5)nnc4s3)o2)cc1 was tested, and the activity was -8.14% (inactive).
Cc1[nH]c2ccccc2c1CC(=O)Nc1ccc(Nc2cccnc2)c(-c2cccc(Cl)c2)c1 was tested, and the activity was 3.32% (inactive).
For COc1ccc(S(=O)(=O)N2CCCCC2)cc1NC(=O)COc1ccccc1, the activity was 1.75% (inactive).
With COc1ccc(Cl)cc1-n1c(C)cc(C(=O)OCC(=O)N2CC(=O)Nc3ccccc32)c1C the activity was -0.59% (inactive).
For Cc1ccc2nc(C)c3c(c2c1)N(c1ccccc1)CC3, the activity was 8.49% (inactive).
With CCOC(=O)c1sc(=NC(=O)/C=C/c2cccs2)n(C)c1C the activity was -0.21% (inactive).
In the case of COc1ccc(NC(=O)c2sc(=O)n(Cc3ccc(S(=O)(=O)N(C)C)cc3)c2C)cc1, the activity is reported as 4.54% (inactive).
COc1ccc(Cn2ccc3ccc(-c4ccc5ccn(Cc6ccccc6C)c5c4)cc32)cc1 was tested, and the activity was 0.1% (inactive).
With CCC(C)C(N)C1=NC(C(=O)NC(CC(C)C)C(=O)NC(CCC(=O)O)C(=O)NC(C(=O)NCCCCC2NC(=O)C(CC(N)=O)NC(=O)C(CC(=O)O)NC(=O)C(Cc3cnc[nH]3)NC(=O)C(Cc3ccccc3)NC(=O)C(C(C)CC)NC(=O)C(CCCN)NC2=O)C(C)CC)CS1 (stereo not drawn) (cyclo(DNK([Ile-Glu-Leu-X1])[Orn]IFH); configuration not given here) the activity was -1.28% (inactive).
For COc1ccc(NC(=O)CSc2ncnc3[nH]ncc23)cc1, the activity was -0.29% (inactive).
With N#C/C(=C\c1cccnc1)C(=O)Nc1ccc(SC(F)F)cc1 the activity was -6.19% (inactive).
In the case of CCOC(=O)c1ccc(NC(=S)N2CCN(c3ccccn3)CC2)cc1, the activity is reported as 26.1% (active).
With COc1ccc(-c2noc(CCCC(=O)NC3CCCC3)n2)cc1OC the activity was -0.42% (inactive).
For Cc1cc2oc(=O)cc(-c3ccccc3)c2c(C)c1-c1ccc(OC(F)(F)F)cc1, the activity was -5.77% (inactive).
In the case of CCN1C(=O)/C(=C\N2CCN(c3cccc(Cl)c3)CC2)SC1=S, the activity is reported as 877% (active).
CCOc1ccc(C(=O)Nc2nccs2)cc1[N+](=O)[O-] was tested, and the activity was 13.7% (inactive).
With Clc1ccc(Cl)c(Oc2ccc(Oc3nc(Cl)ccc3Cl)cc2)n1 the activity was -2% (inactive).
In the case of CCc1ccc(S(=O)(=O)Nc2ccc(C)c(NS(C)(=O)=O)c2)cc1, the activity is reported as -7.94% (inactive).
With COc1ccc2sc(-c3ccc(S(C)(=O)=O)cc3)c(-c3ccc(C(N)=O)cc3)c2c1 the activity was 29.1% (active).
For CC(NC(=S)Nc1ccccc1)C(c1cccs1)N1CCOCC1 (stereo unspecified), the activity was 4.26% (inactive).
COc1ccc(-c2nnc(SCC(=O)c3ccc4c(c3)OCCO4)o2)cc1 was tested, and the activity was 39.7% (active).
With NC(=O)CC(NC(=O)Cc1ccc(Br)cc1)c1ccc(NC2CC3CCC2C3)c([N+](=O)[O-])c1 (stereo unspecified) the activity was -0.82% (inactive).
With COc1ccccc1N1CC(C(=O)Nc2ccc(S(=O)(=O)N3CCOCC3)cc2)CC1=O (stereo unspecified) the activity was 2.07% (inactive).
With O=C(CSc1ccc2nnc(-c3ccccc3)n2n1)N1CCCc2ccccc21 the activity was -1.89% (inactive).
For N#Cc1ccc(C(=O)OCC(=O)NC(=O)NC2CCCCC2)cc1, the activity was -4.11% (inactive).
C[C@H]1O[C@@H](O[C@H]2[C@@H](O)C[C@H](O[C@H]3[C@@H](O)C[C@H](O[C@H]4CC[C@]5(C)C6C[C@@H](O)[C@]7(C)[C@@H](C8=CC(=O)OC8)CC[C@]7(O)C6CC[C@@H]5C4)O[C@@H]3C)O[C@@H]2C)C[C@H](O)[C@@H]1O (stereo partly specified) was tested, and the activity was 2.73% (inactive).
N#Cc1ccc(OCCCN2CCC(C(O)(c3ccccc3)c3ccccc3)CC2)c(F)c1 was tested, and the activity was 2.99% (inactive).
In the case of CCOc1ccc(NC(=O)CN(C)C(=O)CCSc2ccc(F)cc2)cc1OCC, the activity is reported as -6.91% (inactive).
Cc1ccn2c(=O)nc(SCC(=O)NCc3ccc(F)cc3)nc2c1 was tested, and the activity was 10.3% (inactive).
With O=C(COC(=O)c1cccc(Cl)c1)NC1CCCCCCC1 the activity was -7.98% (inactive).
With O=C(Nc1cccc(Cl)c1)OC1CC2CC1[C@H]1CCCCN1[C@H]2Cc1ccccc1 (stereo partly specified) the activity was 0.26% (inactive).
